28 molecules from PubChem BioAssay AID1851 (National Center for Advancing Translational Sciences (NCATS), 2009) can be followed below.

The whole screen tested about 16,000 compounds, of which about 5,800 (36%) were called active. Another 23% or so got no clear call; they are omitted. This is one part of the list. Values without a mark were called inactive. Calls come from the whole dose curve; as a rule, active = well fitted curve in the direction sought with a large enough effect; inconclusive = small, poorly fitted or top-dose-only effect, or effect the other way; inactive = no such curve, though single readings can be large or run the other way.
% is set by controls: 0 for no effect and ±100 for the full control effect.

Cytochrome P450 2C19 (Homo sapiens), sequence (P33261 whole entry, looked up): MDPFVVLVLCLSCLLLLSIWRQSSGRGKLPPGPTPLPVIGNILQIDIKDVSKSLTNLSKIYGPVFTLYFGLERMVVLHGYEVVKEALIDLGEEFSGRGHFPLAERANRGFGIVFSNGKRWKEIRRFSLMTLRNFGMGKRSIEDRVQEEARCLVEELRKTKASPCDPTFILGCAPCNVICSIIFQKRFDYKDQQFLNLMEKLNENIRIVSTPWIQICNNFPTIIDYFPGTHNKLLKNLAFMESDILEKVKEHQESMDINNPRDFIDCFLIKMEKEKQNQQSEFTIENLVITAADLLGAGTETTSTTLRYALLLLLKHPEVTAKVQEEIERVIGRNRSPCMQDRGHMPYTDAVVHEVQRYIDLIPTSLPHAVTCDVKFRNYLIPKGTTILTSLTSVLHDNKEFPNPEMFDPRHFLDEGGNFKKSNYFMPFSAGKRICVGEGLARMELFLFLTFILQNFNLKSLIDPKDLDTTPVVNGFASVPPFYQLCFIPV

This assay addresses Cytochrome P450 2C19 (Homo sapiens) (UniProt P33261). Briefly: Cytochrome panel assay with activity outcomes. As to conditions: recombinant CYP, pro-luciferin dealkylation, luminescence, p450-cyp2c19; series mostly up to 57.1 µM; activity, negative = inhibition: at the top concentration.
In the case of `CC(=O)OC[C@@H]1O[C@H](C/C=N\O[C@@H](C)c2cc(-c3c(C)cc(C)cc3C)no2)C=C[C@@H]1OC(C)=O`, the activity, negative = inhibition was -35.1% [at 11.4 µM].
As to `c1nc(NCCN2CCOCC2)c2cc(-c3ccoc3)ccc2n1`, the “activity, negative = inhibition” value was 6.18%.
In the case of `Clc1ccc(CSc2nnc(-c3cccnc3)o2)cc1`, the AC50 is 3.55 µM (active).
For the molecule `CC(=O)c1cc(CC=C(C)C)c(O)cc1O`, the half-maximal activity concentration (AC50) is 2.82 µM (active).
As for `Cc1cccc2sc(NC(=O)C3c4ccccc4Oc4ccccc43)nc12`, the AC50 was 2.51 µM (active).
Turning to `CCN(c1ccccc1)c1cc(NC)[n+](C)c(C)n1`, the “activity, negative = inhibition” value was -3.33%.
Regarding `COc1cnc(-c2ccccc2)nc1Oc1cccc(C)c1`, the AC50 is 7.94 µM (active).
Take `CCCCCC1=C2CNC(C)(C(=O)OC)C=C2C(C)C1=O` (stereo not given): the AC50 was 20 µM (active).
Take `COc1ccc2[nH]cc(CCNc3ncncc3-c3ccccc3C)c2c1`: the AC50 was 0.0501 µM (active).
Consider `CSc1nncc(/C(C)=N\Nc2ccccc2)n1`, for which the half-maximal activity concentration (AC50) (in general, the concentration giving half of the maximal activity seen) was 5.01 µM (active).
As to `CCS(=O)(=O)c1ccc2oc(Nc3cc(C)cc(C)c3)nc2c1`, the AC50 is 11.2 µM (active).
`C/C(=N\Nc1nc(N)cc(Cl)n1)c1cccc([N+](=O)[O-])c1`: the “activity, negative = inhibition” value is 2.88%.
Still for that read-out and setting: under `COc1ccccc1CN1CC2(CCN(C(=O)c3ccncc3)CC2)C1` stands -42.2%; under `CCC(=O)NC(NC(=O)CC)C(Cl)Cl`, 3.92%.
Consider `CCOc1ccc(NCc2nnc(SCc3ccccc3Cl)n2-c2ccccc2)cc1`, for which the AC50 is 2 µM (active).
`Cc1ccc(C(=O)Nc2ccccc2Oc2ccccc2)cc1[N+](=O)[O-]`: the AC50 was 3.16 µM (active).
The same measure, in the same setting: next, `Cc1nc(-c2cccnc2)sc1C(=O)Nc1ccc(Cl)cc1`: 11.2 µM (active).
Turning to `COC(=O)C1=C(C)NC2=C(C(=O)CCC2)C1c1cn(Cc2ccc(Cl)cc2Cl)nc1-c1ccccc1` (stereo not given), the AC50 was 2.24 µM (active).
As for `COc1ccc(-n2c(=O)c(C)nc3cncnc32)cc1`, the “activity, negative = inhibition” value is -59.3%.
In the case of `O=C(O)c1nnsc1COCc1ccccc1`, the activity, negative = inhibition was 2.27% [at 11.4 µM].
Regarding `CN1CCC[C@@H](CC2c3ccccc3Sc3ccccc32)C1`, the “activity, negative = inhibition” value is -31.2% [at 25.6 µM].
Consider `Cc1ccccc1OCC(O)Cn1c(NCc2ccccc2)nc2c1c(=O)[nH]c(=O)n2C` (stereo not given), for which the “activity, negative = inhibition” value was -14.8%.
As for `Cc1ccc(OCC(=O)Nc2ccccc2N2CCOCC2)c(C)c1`, the AC50 was 3.98 µM (active).
In the case of `COc1ccc2c(c1)c(CC(=O)O)c(C)n2Cc1ccc(Cl)cc1`, the concentration at half-maximal activity (AC50) was 10 µM (active).
For the molecule `CCOC(=O)N/N=C1/C[C@@H](O)[C@@H](O)[C@@H]2[C@@H]3C(=O)N([C@@H](C)c4ccccc4)C(=O)[C@H]3CC[C@@H]12`, the activity, negative = inhibition was -0.98% [at 11.4 µM].
In the case of `COc1ccc(N=C2S/C(=C\c3ccc(C)s3)C(=O)N2CC(C)C)cc1`, the “activity, negative = inhibition” value was -27%.
Take `CC(C)CN1CCCC2(CCN(C(=O)c3cccc(F)c3)CC2)C1`: the “activity, negative = inhibition” value is -33.2%.
As for `Cc1ccc(C)c(OCCCC(C)(C)C(=O)O)c1`, the activity, negative = inhibition is -33.3% [at 25.6 µM].
